Source: PubChem (National Center for Advancing Translational Sciences (NCATS))
This excerpt belongs to a sample that is enriched for hits.
Pf Dd2 growth – blocks in vitro growth of P. falciparum Dd2. P. falciparum Dd2 growth, SYBR Green, 72 h. hit rate 4.3% among 120,000. Potency, µM (top dose mostly 28.9 µM), without a hit: top-dose activity, negative = inhibition, most hits filed as inhibitors; active = well fitted inhibition curve with a large enough effect;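 also: plate controls were DMSO vehicle for no effect and reference drug for full effect; nearly all actives have a fitted effect of over 65% in size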
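Infected erythrocytes (Dd2, 0.3% parasitemia, 2.5% hematocrit final) are added to compound in RPMI-1640/Albumax II medium, grown 72 h at 37C in low oxygen, then lysed with saponin/Triton-X containing SYBR Green and read by fluorescence.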
* marks the source's active call; other numbers are inactive results; i = inactive; [ ] = another dose, or the depositor's remark. Potency is read from the fitted curve at half-maximal effect.

SMILES	Pf Dd2 growth
CCn1ncc(N2CCCC(CC(=O)N(C)Cc3ccccc3)C2)cc1=O (configuration not stated)	i
Cc1ccc(CN2CCN(C(=O)C3Cn4cccc4C(=O)N3Cc3cccnc3)CC2)cc1 (configuration not stated)	13µM*
O=C(NC1CCCCC1)[C@@H]1Cc2nc[nH]c2CN1Cc1ccc(Cl)cc1	13µM*
Cc1nnc(N2CCC(C(=O)NCCc3ccccc3)CC2)c2nn(-c3ccccc3)c(C)c12	-16%
CCn1ccc(C(=O)Nc2ccc3ncnc(N4CCCC4)c3c2)n1	i
O=C(Cc1c[nH]c2ncc(-c3ccsc3)cc12)NCc1cccnc1	i
CCCS(=O)(=O)Nc1ccc2n(c1=O)C[C@H]1C[C@@H]2CN(C(=O)c2ccc(-c3ccccc3)cc2)C1	-3%
CCOCCCNC(=O)N1CCOc2ccc(CN(CC)CC)cc2C1	i
CCN(Cc1ccc(C)o1)C(=O)c1ccc2nc(-c3ccc(F)cc3)cn2c1	4%
Fc1ccc(Nc2c3c(nc4ccccc24)CCC3)cc1	-11%
O=C(NC1CCN(c2cc(-c3ccc(F)cc3)[nH]n2)C1)c1ccccc1 (configuration not stated)	-9%
CCc1cc(C(=O)Nc2cnn(Cc3ccccc3C)c2)no1	0%
CCCOC(=O)c1ccc(Nc2c(C(=O)OCC)cnc3c(C)cc(Cl)cc23)cc1	-24%
CN(C)c1cccc(NC(=O)C2=NO[C@@H]3CN(Cc4ccc(F)cc4)C[C@H]23)c1	15%[44.1 µM]
CCOC(=O)c1c(C)[nH]c(C)c1S(=O)(=O)NCC(=O)N1CCN(c2ccccc2F)CC1	i
CCn1ncc(N2CCC(NC(=O)c3cccs3)CC2)cc1=O	-8%
O=C(Cc1ccc(Cl)cc1)Nc1ccc2oc(-c3ccccc3F)nc2c1	i
Cc1ccc(C(C)NC(=O)CN2C(=O)NC3(CCCCC3)C2=O)cc1 (configuration not stated)	-22%
CCN(CC)CCCNC(=O)c1ccc2c(c1)sc1nc(-c3ccc(C)cc3)cn12	1.3µM*
Cc1cn2nc(C(=O)N3CCC(NC(=O)c4ccccc4C)CC3)cc2c(=O)[nH]1	-9%
COc1ccccc1-c1ccnc(-c2nnc(C)n2CCN2CCOCC2)c1	i
COCCN1C(=O)c2[nH]nc(-c3cc(C)ccc3O)c2C1c1ccc(C(C)C)cc1 (configuration not stated)	8.9µM*
COc1cccc([S+](=O)([O-])N2CCC(C(=O)O)(c3ccccc3)CC2)c1	7%
CN1CCN(C(=O)c2ccc3c(c2)N(Cc2ccc(F)cc2)C(=O)c2ccccc2S3=O)CC1 (configuration not stated)	4µM*
O=C(Nc1cccc(OC(F)(F)F)c1)c1cc(-c2ccc[nH]2)n[nH]1	-24%
SMILES	Pf Dd2 growth
Cc1ccc2c(CNCC(C)c3ccccc3)c(C(=O)O)n(Cc3ccccc3C)c2c1 (configuration not stated)	i
COc1ccc(C(=O)Nc2cc(C(F)(F)F)ccc2N2CCN(c3ccccc3)CC2)cc1OC	-7%
O=C(Nc1ccc(C2(C(=O)O)CCC2)cc1)C1CC1	0%
Cc1cnc(CCNC(=O)c2n[nH]c(=O)c3ccccc23)n1C1CCCCC1	7.9µM*
CCn1cc(CN2CCC(N3C(=O)C4(CCCCC4)C3c3ccncc3)CC2)cn1 (configuration not stated)	-4%
Cc1ccc(CNCc2c(C(=O)O)n(Cc3ccccc3C)c3cc(C)ccc23)cc1	3.2µM*
O=C(Nc1ccc(-c2nc3cc(NC(=O)c4ccc(F)cc4)ccc3o2)cc1)c1ccc(F)cc1	1%
Cc1ccc(SCC(=O)Nc2ccc3oc(-c4cccc(C)c4)nc3c2)cc1	-4%
Cc1cc(C(=O)N2C[C@@H](C)[C@@](C)(O)C2)cc(S(N)(=O)=O)c1C	-5%
CC(C)C(NC(=O)C1CCN(C(=O)C2CC2)CC1)c1nccn1C (configuration not stated)	0%
O=C(NCCc1ccc(Cl)cc1)c1nc(-c2ccccc2)c2ccccn12	-7%
Cc1ncc2c(c1CNC(=O)c1ccccc1OC(F)F)CCNC2	-6%
CCCCN(CC)CCCNC(=O)c1cn(C)c(=O)c2c1c1ccccc1n2C	i
c1ccc(CCc2nnc3n2CCNCC3)cc1	-23%
C[S+](=O)([O-])c1ccc(-c2nc(C(=O)NCc3ccc(F)cc3)n3ccncc23)cc1	11µM*
O=C(Cc1c[nH]c2ncc(-c3cccc(OC(F)(F)F)c3)cc12)NCc1cccnc1	4µM*
CCNC(=O)N1CCCCCNC(=O)[C@@H]2CCC[C@@H]21	i
Cc1ccccc1[C@H]1C[C@@H](O)[C@@H](O)[C@@H]1NS(=O)(=O)c1cccc(C#N)c1	-24%[44.1 µM]
O=C(Nc1ccccc1F)N1CCC(N2C(=O)C3(CCCCC3)C2c2ccccc2)CC1 (configuration not stated)	i
COc1ccc(-c2cn3c(n2)sc2cc(C(=O)NCc4ccccc4OC)ccc23)cc1	-23%
COc1cccc(CCC(=O)N2CCN(c3cc(-c4ccccc4)[nH]n3)CC2)c1	-12%
